According to ChEMBL document CHEMBL1961873, “Compounds: GSK PKIS; Assays: Nanosyn kinase panel” (2012):
“And” between values parts separate entries of the source, which are not always exact repeats. Equal values may be shown once.

Columns and labels:
[1] = molecular target: Sphingosine kinase 1 (Homo sapiens) (UniProt Q9NYA1); settings: at 1 µM;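 note: mean SPHK1 inhibition value reported from the GSK PKIS kinase panel screen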
[2] = molecular target: T1, Sphingosine kinase 2 (Homo sapiens) (UniProt Q9NRA0); settings: at 0.1 µM
T1 sequence (whole entry): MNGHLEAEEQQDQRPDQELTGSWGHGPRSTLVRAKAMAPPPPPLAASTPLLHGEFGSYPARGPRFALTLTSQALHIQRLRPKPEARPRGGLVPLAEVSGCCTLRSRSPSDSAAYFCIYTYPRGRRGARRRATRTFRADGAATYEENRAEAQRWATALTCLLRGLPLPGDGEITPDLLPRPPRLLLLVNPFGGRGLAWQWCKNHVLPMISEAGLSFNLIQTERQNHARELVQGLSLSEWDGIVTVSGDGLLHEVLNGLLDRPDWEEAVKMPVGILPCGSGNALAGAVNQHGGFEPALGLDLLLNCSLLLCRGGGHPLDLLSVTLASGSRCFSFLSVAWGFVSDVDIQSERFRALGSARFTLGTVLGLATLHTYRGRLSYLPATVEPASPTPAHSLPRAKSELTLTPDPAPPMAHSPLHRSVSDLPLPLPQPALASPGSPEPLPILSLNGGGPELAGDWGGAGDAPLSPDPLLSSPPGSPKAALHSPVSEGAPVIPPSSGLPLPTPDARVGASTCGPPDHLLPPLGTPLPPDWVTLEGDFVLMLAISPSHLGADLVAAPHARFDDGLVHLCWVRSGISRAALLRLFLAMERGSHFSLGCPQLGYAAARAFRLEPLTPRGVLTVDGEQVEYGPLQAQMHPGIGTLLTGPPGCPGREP

[3] = molecular target: T1, Sphingosine kinase 2 (Homo sapiens); settings: at 1 µM
[4] = molecular target: Casein kinase II subunit alpha (Homo sapiens) (UniProt P68400); settings: at 0.1 µM
Chain of Casein kinase II subunit alpha (Homo sapiens) (P68400 whole entry, looked up): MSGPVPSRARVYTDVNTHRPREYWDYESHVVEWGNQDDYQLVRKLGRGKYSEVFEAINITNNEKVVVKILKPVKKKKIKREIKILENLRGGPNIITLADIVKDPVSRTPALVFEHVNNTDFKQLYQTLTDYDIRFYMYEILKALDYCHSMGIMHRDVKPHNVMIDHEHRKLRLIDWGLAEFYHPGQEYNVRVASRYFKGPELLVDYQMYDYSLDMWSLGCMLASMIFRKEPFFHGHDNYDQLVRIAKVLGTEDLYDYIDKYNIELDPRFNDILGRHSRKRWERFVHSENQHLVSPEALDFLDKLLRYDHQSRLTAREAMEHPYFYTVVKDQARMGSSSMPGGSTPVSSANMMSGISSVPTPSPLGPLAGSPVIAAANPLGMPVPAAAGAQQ

[5] = molecular target: Casein kinase II subunit alpha (Homo sapiens) (UniProt P68400); settings: at 1 µM
[6] = molecular target: T2, Inhibitor of nuclear factor kappa-B kinase subunit alpha (Homo sapiens) (UniProt O15111); settings: at 0.1 µM
T2 sequence (whole entry): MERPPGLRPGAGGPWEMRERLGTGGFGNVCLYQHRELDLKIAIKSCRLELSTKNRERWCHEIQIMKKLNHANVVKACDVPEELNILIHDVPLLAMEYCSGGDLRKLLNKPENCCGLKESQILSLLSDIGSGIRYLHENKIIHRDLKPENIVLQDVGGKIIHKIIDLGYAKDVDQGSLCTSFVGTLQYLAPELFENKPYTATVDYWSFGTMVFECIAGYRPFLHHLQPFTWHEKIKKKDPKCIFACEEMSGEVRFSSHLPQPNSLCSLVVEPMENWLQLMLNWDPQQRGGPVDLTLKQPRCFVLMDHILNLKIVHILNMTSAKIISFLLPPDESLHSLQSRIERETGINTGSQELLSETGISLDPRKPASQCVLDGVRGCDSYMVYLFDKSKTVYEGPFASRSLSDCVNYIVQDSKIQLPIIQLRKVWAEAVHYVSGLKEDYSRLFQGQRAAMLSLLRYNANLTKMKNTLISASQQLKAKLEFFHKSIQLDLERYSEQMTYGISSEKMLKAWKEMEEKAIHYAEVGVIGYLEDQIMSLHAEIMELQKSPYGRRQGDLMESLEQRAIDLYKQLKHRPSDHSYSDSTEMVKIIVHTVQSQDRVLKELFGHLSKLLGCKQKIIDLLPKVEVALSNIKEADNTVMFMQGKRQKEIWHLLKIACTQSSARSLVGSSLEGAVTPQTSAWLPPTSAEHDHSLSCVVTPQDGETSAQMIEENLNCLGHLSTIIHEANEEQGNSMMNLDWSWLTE

[7] = molecular target: T2, Inhibitor of nuclear factor kappa-B kinase subunit alpha (Homo sapiens); settings: at 1 µM
[8] = molecular target: T3, Inhibitor of nuclear factor kappa-B kinase subunit beta (Homo sapiens) (UniProt O14920); settings: at 0.1 µM
T3 sequence (whole entry): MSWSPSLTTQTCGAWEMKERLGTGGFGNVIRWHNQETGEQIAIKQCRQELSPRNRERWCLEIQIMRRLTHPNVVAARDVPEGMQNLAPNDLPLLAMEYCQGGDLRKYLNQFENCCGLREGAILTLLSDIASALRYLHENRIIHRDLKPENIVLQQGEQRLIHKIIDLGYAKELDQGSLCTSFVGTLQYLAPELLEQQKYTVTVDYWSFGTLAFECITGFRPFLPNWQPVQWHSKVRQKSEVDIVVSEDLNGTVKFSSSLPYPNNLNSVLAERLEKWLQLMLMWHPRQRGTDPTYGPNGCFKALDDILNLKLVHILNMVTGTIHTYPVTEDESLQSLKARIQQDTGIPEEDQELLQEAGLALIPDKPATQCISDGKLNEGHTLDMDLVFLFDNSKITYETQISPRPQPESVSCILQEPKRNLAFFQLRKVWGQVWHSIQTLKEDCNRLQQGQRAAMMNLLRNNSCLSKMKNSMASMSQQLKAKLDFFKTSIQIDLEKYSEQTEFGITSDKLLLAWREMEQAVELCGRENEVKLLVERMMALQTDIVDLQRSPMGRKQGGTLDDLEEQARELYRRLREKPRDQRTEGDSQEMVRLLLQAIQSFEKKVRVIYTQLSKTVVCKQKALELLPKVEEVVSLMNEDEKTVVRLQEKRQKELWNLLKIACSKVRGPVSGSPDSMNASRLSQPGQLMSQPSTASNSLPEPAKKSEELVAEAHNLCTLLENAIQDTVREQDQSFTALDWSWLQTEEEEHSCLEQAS

[9] = molecular target: T3, Inhibitor of nuclear factor kappa-B kinase subunit beta (Homo sapiens); settings: at 1 µM
[10] = molecular target: T4, Inhibitor of nuclear factor kappa-B kinase subunit epsilon (Homo sapiens) (UniProt Q14164); settings: at 0.1 µM
T4 sequence (whole entry): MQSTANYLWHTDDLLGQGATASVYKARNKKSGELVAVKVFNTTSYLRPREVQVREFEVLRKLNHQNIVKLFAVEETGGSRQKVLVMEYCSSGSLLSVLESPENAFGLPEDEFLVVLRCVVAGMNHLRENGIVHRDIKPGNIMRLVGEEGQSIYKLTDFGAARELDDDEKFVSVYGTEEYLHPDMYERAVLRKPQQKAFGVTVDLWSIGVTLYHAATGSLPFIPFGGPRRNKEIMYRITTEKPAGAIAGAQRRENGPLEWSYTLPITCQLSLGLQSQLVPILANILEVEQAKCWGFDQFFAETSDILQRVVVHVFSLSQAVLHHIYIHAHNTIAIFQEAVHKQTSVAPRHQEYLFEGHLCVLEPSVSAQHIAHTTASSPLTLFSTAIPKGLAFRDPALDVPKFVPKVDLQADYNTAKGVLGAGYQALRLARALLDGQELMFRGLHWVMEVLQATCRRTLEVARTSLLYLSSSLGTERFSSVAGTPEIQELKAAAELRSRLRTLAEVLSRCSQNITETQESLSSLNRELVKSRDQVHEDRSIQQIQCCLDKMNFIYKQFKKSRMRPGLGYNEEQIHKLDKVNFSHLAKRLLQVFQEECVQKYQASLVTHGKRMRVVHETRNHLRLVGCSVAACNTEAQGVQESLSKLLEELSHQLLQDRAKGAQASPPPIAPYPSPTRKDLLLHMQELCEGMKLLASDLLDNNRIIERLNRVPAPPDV

[11] = molecular target: T4, Inhibitor of nuclear factor kappa-B kinase subunit epsilon (Homo sapiens); settings: at 1 µM
[12] = molecular target: T5, Serine/threonine-protein kinase Nek1 (Homo sapiens) (UniProt Q96PY6); settings: at 0.1 µM
T5 sequence (whole entry): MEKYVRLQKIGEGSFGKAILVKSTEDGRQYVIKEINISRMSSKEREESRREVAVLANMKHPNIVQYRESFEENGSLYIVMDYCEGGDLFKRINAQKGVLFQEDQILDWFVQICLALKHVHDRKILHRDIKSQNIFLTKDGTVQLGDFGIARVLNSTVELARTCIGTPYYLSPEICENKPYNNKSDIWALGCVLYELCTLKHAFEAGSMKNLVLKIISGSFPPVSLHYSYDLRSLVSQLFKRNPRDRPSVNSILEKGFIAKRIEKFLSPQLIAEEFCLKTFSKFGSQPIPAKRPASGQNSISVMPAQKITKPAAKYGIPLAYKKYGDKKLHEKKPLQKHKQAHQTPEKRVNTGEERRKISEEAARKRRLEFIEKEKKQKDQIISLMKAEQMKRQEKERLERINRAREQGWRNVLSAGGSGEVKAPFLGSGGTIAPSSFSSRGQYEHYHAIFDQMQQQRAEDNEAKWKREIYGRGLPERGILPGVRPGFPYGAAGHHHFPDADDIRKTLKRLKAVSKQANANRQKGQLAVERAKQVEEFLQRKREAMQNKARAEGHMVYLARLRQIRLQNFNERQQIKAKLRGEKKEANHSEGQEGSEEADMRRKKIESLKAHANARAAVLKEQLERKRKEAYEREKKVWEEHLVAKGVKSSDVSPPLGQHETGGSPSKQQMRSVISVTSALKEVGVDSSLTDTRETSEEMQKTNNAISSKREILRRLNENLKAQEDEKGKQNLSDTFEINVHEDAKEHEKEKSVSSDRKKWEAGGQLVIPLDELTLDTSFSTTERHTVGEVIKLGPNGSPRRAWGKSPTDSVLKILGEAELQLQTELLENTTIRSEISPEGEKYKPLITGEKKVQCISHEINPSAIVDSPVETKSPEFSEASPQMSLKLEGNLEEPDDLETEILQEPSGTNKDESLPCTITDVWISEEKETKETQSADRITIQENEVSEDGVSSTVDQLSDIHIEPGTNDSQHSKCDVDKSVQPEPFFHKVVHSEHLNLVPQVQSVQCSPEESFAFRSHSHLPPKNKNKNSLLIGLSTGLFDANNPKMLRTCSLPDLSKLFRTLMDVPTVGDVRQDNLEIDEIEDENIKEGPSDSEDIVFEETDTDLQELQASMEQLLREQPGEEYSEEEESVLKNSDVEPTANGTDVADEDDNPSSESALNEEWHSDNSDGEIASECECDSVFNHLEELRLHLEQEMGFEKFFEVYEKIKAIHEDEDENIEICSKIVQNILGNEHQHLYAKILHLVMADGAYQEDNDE

[13] = molecular target: T5, Serine/threonine-protein kinase Nek1 (Homo sapiens); settings: at 1 µM
[14] = molecular target: T6, Serine/threonine-protein kinase Nek2 (Homo sapiens) (UniProt P51955); settings: at 0.1 µM
T6 sequence (whole entry): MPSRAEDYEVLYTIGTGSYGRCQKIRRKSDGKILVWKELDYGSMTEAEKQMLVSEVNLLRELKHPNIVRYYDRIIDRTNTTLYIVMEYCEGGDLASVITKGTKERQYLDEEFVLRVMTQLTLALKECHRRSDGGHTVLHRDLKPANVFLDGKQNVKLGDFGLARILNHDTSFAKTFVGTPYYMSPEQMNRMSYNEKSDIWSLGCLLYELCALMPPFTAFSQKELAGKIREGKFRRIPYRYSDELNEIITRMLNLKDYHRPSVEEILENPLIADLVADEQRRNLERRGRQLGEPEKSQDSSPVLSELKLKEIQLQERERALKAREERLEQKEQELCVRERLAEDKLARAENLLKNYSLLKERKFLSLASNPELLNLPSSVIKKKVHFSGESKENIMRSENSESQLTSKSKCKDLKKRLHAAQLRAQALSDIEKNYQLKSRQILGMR

[15] = molecular target: T6, Serine/threonine-protein kinase Nek2 (Homo sapiens); settings: at 1 µM
[16] = molecular target: Serine/threonine-protein kinase Nek6 (Homo sapiens) (UniProt Q9HC98); settings: at 0.1 µM
Chain of Serine/threonine-protein kinase Nek6 (Homo sapiens) (Q9HC98 whole entry): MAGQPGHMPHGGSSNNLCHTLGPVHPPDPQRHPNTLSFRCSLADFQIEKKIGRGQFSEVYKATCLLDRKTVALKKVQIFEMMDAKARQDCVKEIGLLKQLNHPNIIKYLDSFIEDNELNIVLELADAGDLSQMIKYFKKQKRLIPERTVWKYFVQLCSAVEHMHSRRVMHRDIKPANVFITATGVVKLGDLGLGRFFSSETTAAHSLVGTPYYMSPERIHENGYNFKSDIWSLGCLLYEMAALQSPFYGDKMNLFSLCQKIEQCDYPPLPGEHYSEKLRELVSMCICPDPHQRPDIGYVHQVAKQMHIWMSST

[17] = molecular target: Serine/threonine-protein kinase Nek6 (Homo sapiens) (UniProt Q9HC98); settings: at 1 µM
[18] = molecular target: Serine/threonine-protein kinase Nek7 (Homo sapiens) (UniProt Q8TDX7); settings: at 0.1 µM
Chain of Serine/threonine-protein kinase Nek7 (Homo sapiens) (Q8TDX7 whole entry, looked up): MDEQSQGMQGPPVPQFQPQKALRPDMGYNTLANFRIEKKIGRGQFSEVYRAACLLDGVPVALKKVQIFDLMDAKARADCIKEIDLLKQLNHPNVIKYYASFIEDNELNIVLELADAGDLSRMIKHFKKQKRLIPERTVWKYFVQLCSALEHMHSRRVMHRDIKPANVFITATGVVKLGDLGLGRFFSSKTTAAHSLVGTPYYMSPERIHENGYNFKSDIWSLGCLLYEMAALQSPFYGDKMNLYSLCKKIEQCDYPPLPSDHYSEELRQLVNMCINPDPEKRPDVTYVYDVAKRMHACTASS

[19] = molecular target: Serine/threonine-protein kinase Nek7 (Homo sapiens) (UniProt Q8TDX7); settings: at 1 µM
[20] = molecular target: T7, Serine/threonine-protein kinase Nek9 (Homo sapiens) (UniProt Q8TD19); settings: at 0.1 µM;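 note: reported value is the mean percent inhibition of NEK9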
T7 sequence (whole entry): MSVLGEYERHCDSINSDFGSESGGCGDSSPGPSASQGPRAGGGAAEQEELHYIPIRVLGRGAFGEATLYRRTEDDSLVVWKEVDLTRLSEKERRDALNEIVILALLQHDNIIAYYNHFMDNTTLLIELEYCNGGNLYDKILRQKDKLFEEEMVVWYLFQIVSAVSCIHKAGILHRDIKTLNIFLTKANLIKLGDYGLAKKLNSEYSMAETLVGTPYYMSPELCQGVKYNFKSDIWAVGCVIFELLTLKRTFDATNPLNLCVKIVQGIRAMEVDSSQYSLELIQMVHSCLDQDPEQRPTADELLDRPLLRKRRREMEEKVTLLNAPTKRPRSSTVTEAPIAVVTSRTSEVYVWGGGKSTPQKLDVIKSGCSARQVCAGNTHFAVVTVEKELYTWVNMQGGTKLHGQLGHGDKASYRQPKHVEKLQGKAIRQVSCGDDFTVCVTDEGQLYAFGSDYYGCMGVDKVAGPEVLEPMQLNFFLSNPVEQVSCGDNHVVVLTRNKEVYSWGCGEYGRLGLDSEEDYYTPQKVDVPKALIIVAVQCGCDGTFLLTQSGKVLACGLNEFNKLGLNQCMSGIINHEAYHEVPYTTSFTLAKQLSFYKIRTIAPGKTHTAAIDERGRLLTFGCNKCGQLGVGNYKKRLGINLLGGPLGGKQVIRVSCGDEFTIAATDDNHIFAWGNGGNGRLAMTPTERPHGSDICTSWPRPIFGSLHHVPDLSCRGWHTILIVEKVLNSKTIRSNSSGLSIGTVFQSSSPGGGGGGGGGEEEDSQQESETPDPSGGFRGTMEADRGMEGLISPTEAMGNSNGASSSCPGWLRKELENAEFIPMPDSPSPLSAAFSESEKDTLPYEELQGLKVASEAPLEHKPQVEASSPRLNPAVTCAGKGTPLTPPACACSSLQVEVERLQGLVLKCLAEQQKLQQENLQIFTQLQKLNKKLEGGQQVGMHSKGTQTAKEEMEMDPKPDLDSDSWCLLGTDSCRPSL

Chain of Sphingosine kinase 1 (Homo sapiens) (Q9NYA1 whole entry): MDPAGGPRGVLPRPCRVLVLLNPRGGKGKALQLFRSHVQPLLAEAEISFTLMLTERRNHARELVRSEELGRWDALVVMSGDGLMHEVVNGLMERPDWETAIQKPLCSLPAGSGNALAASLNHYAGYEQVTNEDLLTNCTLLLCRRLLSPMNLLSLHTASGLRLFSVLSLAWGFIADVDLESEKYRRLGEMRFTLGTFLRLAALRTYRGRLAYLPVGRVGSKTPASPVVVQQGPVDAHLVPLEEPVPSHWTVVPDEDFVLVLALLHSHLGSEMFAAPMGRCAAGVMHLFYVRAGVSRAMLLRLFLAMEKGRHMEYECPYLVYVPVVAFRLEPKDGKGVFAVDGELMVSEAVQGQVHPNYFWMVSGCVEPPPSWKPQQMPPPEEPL

`Nc1ncnc2occ(-c3ccc(NC(=O)Nc4cc(C(F)(F)F)ccc4F)cc3)c12` was tested, and the inhibition [1] was -0.65% and 1.59%, the inhibition [2] was -1.33% and 0% and the inhibition [3] was 11.6% and 0%. For the same molecule, the inhibition [4] was 2.39% and -3.9%, the inhibition [5] was 6.35% and 0.16% and the inhibition [6] was 5.79% and 7.04%. The inhibition [7] was 6.73% and 11.3%, the inhibition [8] was 1.45% and -2.16% and the inhibition [9] was 2.13% and 1.62%. The inhibition [10] was 1.57% and 0.44%, the inhibition [11] was 11.5% and 1.35% and the inhibition [12] was 4.57% and -0.38%. For the same molecule, the inhibition [13] was 34.7% and 18.1%, the inhibition [14] was 1.72% and -2.9% and the inhibition [15] was -2.44% and -3.79%. For the same molecule, the inhibition [16] was 2.68% and -0.01%, the inhibition [17] was -0.68% and -1.16% and the inhibition [18] was 2.87% and -5.06%. For the same molecule, the inhibition [19] was -8.19% and -5.1% and the inhibition [20] was 5.05% and 5.01%.
